Screens from PubChem BioAssay.
VDR inhibitor: inhibitors of human vitamin D receptor | VDR-SRC2-3 peptide fluorescence polarization, 2 h | Potency, µM, for the others: max response, negative = inhibition, hits mostly inhibitors | hit rate 0.93% among 400,000
Target sequence (P11473 whole entry, looked up): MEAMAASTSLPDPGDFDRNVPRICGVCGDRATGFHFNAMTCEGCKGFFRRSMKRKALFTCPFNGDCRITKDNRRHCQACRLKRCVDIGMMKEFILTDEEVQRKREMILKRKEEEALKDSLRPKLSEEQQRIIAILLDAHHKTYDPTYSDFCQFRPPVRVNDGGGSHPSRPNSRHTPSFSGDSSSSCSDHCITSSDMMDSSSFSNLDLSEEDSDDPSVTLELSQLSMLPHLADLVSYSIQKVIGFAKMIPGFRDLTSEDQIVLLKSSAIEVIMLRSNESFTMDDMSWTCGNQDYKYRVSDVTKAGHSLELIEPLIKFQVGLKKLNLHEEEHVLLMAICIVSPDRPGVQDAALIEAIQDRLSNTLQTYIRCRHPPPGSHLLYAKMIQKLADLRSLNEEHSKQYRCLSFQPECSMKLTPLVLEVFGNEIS
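Two reagent solutions held at 4 deg C in the dark were dispensed, compounds pinned at 23 nl, and the mixture incubated 2 h at room temperature. Read-out: fluorescence polarization of VDR–SRC2-3 peptide binding.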
DT40 TDP1 CPT: growth inhibition of DT40 Tdp1-/-;hTDP1 cells with camptothecin (screen for TDP1 inhibitors); chicken DT40 Tdp1-/-;hTDP1 cells + 20 nM CPT, ATP luminescence, 48 h; hit rate 12% among 420,000; Potency, µM (doses to about 46.2 µM), for inactives: at the highest dose activity change, negative = growth inhibition, hits mostly inhibitors; further: nearly all actives have a fitted effect of over 55% in size
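Chicken DT40 Tdp1-/- cells complemented with human TDP1, 400 cells/well, exposed to compounds plus 20 nM camptothecin for at least 48 h at 37 C; viability read as ATP content by CellTiter-Glo luminescence.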
PLK1 PBD block: PLK1 (human) polo-box domain binding inhibition. P53350. Plk1 PBD binding of FITC phosphopeptide, fluorescence polarization. Potency, µM, for the others: max response, negative = inhibition, most hits filed as inhibitors. hit rate 2.8% among 360,000; further: series mostly up to about 57 µM; nearly all actives have a fitted effect of over 65% in size
DT40 TDP1 no CPT: qHTS for Inhibitors of human tyrosyl-DNA phosphodiesterase 1 (TDP1): qHTS in cells in absence of CPT; DT40 Tdp1-/- hTDP1 cells, no CPT, ATP luminescence, 48 h; Potency, µM (doses to about 46.2 µM), for the others: at the top dose activity change, negative = growth inhibition, actives largely listed as inhibitors; hit rate 15% among 420,000; AID 686978, 2013; further: nearly all actives have a fitted effect of over 55% in size
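A cellular qHTS used chicken DT40 cells lacking endogenous Tdp1 but carrying stably transfected human TDP1. Compounds were applied without camptothecin, and cell growth kinetics were judged by ATP-dependent luminescence after ≥48 hr.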
TDP1 inh: inhibitors of human tyrosyl-DNA phosphodiesterase TDP1. Q9NUW8. recombinant TDP1, AlphaScreen DNA substrate cleavage. Potency, µM (top dose mostly 130 µM), for inactives: at the top dose activity change, negative = inhibition, usual class: inhibitors. hit rate 0.28% among 350,000; further: nearly all actives have a fitted effect of over 40% in size
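Signal: AlphaScreen proximity between streptavidin donor and anti-FITC acceptor beads on intact substrate. Reaction: Tdp1 1 nM, substrate 15 nM final, 5 min RT after 15 min compound preincubation.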
GCN5L2 inh: inhibitors of human GCN5L2 histone acetyltransferase | Q92830 | GCN5L2 HAT assay, ThioGlo1 CoA-SH fluorescence | Potency, µM (doses to about 58.9 µM), for the others: top-dose activity change, negative = inhibition, usual class: inhibitors | hit rate 0.21% among 390,000
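Titration-based screen in which CoA formation is detected via maleimide probe ThioGlo1 (50uM) turning fluorescent on thiol reaction; substrates H3(1-25) 75uM and acetyl-CoA 70uM, GCN5L2 20nM, 20 min incubation at room temperature.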
Starred values were filed as active, the others as inactive; u = inconclusive; x = no result given; [ ] = dose if it differs, or a comment. Only some compounds are listed: those with a hit (about 18% of all), similar ones and a draw of the others. The call rests on the fitted dose curve; in most records, active means well fitted curve in the direction sought with a large enough effect; inconclusive means small, poorly fitted or top-dose-only effect, or another doubt; inactive means no such curve, though single readings can be large; an effect the other way counts as inactive or inconclusive. On the % scale 0 is the no-effect control and ±100 the full control effect; potency means the concentration at half of the fitted maximal effect.

SMILES | VDR inhibitor | DT40 TDP1 CPT | PLK1 PBD block | DT40 TDP1 no CPT | TDP1 inh | GCN5L2 inh
CC(C)(C)c1ccc(OCC(=O)N(Cc2cccs2)C2CCS(=O)(=O)C2)cc1 (stereo not drawn) | 9% | 16µM* | -11% | u | x | u
C[C@H]1CCCCO[C@@H](CN(C)S(=O)(=O)c2ccc(Cl)cc2)[C@@H](C)CN([C@@H](C)CO)C(=O)c2cc(NS(=O)(=O)c3ccccc3)ccc2O1 | x | u | -1% | u | x | x
Cc1ccc(CNC(=O)CCS(=O)(=O)c2cc3c4c(c2)CCN4C(=O)CC3)cc1 | 6% | -13% | x | 3% | -3% | -2%
Cc1ccc(S(=O)(=O)N2CCC(C(=O)OCC(=O)Nc3cc(S(C)(=O)=O)ccc3Cl)CC2)cc1C | -10% | 0% | 3% | 1% | 2% | -4%
CC1(C)C(=O)C=CC(=O)C(C)(C)C(=O)C=CC(=O)C(C)(C)C2=CC=C(O2)C(C)(C)C(=O)C=CC1=O | u | 0.82µM* | 6µM* | 0.82µM* | x | x
COc1ccc(OC)c2sc(NNC(=O)C3COc4ccccc4O3)nc12 (stereo not drawn) | -13% | 15µM* | 3% | u | -2% | -1%
O=C(C1CCC1)N1CCCc2cc(S(=O)(=O)N3CCN(c4ccccc4)CC3)ccc21 | u | 18µM* | -1% | u | 7% | -6%
O=C(Cc1n[nH]c(=O)c2ccccc12)OCC(=O)c1ccc(OC(F)F)cc1OC(F)F | -23% | -8% | -10% | -16% | 1% | -5%
CN1CCN(S(=O)(=O)c2ccc(N3CCN(c4ccccc4Cl)CC3)nc2)CC1 | 4% | 21µM* | 5% | 15µM* | 1% | 1%
CN(C)c1ccc(NC(=O)CN2C(=O)CC(c3ccccc3)=Nc3ccccc32)cc1 | -9% | 2% | -2% | -21% | 8% | 0%
CN1CCN(C(=O)Nc2cccc(-c3ccccc3)c2)CC1 | 11% | -7% | -20% | -13% | 4% | -11%
CCC(C)NCCCOc1ccc(C)cc1OC (stereo not drawn) | -12% | -7% | -16% | -21% | u | 0%
CC(C)C1C(=O)N(Cc2cn(CC3CCCCC3)nn2)CCS(=O)(=O)N1Cc1ccc(-c2ccncc2)cc1 (stereo not drawn) | x | -30% | -11% | u | x | x
O=c1[nH]c2ccccc2c(O)c1-c1cc2ccccc2oc1=O | x | x | x | x | 0% | -12%
CCN(C(=O)CCc1nc(-c2ccc(C)cc2)no1)c1cccc(Cl)c1 | 7% | 21µM* | x | u | -9%[12.3 µM] | -15%
OCCNc1ncnc2ccc(Br)cc12 | -10% | u | -8% | 6.5µM* | 5% | -8%
CCN(CC)c1ccc(/C=N\NC(=O)c2cccc3cc[nH]c23)cc1 | 5% | 5.2µM* | 9% | 2.9µM* | 4% | -7%
COc1ccccc1NC(=O)Cn1c(=O)n(Cc2ccco2)c(=O)c2oc3ccccc3c21 | 11% | u | x | 15µM* | -5% | 0%
Cc1[nH]c(C)c(S(=O)(=O)Nc2cccc(Cl)c2C)c1C(=O)N1CCCCC1 | u | u | 30µM* | u | 8% | -6%
Cc1nc(Nc2cnc(/C=C/c3cc(C(=O)Nc4cccc(C(F)(F)F)c4)ccc3C)cn2)cc(N2CCNCC2)n1 | -11% | 18µM* | 20% | 21µM* | x | -9%
COc1cc(Cl)c(C)cc1Nc1ncccn1 | 1% | 8% | -9% | -25% | 1% | -7%
C=CCOc1ccc(/C=N\NC(N)=S)cc1 | -5% | u | -29% | u | 6% | -1%
CSc1ccccc1NC(=O)CN(C)CC(=O)NCc1ccccc1 | 1% | -20% | 5% | -27% | -3% | -10%
CCN(CC)CCNC(=O)c1sc2nc(-c3ccccc3)cn2c1C | -9% | -28% | 1% | u | x | u
COc1ccc(N2CCN(CCNC(=O)c3ccc4c(c3)[nH]c(=S)n3c5ccccc5nc43)CC2)cc1 | -23% | 4.6µM* | 1% | 2.1µM* | 4% | 3%
SMILES | VDR inhibitor | DT40 TDP1 CPT | PLK1 PBD block | DT40 TDP1 no CPT | TDP1 inh | GCN5L2 inh
CC(C)c1cccc(C(C)C)c1NC(=O)c1ccc(-c2cc(Cl)ccc2Cl)o1 | x | -18% | -1% | u | x | x
COc1ccc(OC)c(NC(=O)Cn2cc(C(=O)c3cccs3)c3ccccc32)c1 | 12% | u | x | 18µM* | 3% | -8%
CCOC(=O)C(C(=O)OCC)C(=O)c1cccc2ccc3ccccc3c12 | x | -16% | -8% | -7% | x | x
CCN(CC)c1ccc(NS(=O)(=O)c2ccc3c(c2)oc(=O)n3C)c(C)c1 | -16% | 26µM* | -5% | u | 5% | -9%
CC(OCC(O)CN1CCN(S(=O)(=O)c2ccc(Cl)cc2)CC1)c1ccc(Cl)cc1 (stereo not drawn) | x | 12µM* | 2% | 10µM* | x | x
CCOC(=O)C1(C)CCN1C(=O)c1ccoc1 (stereo not drawn) | x | -18% | -9% | 12% | x | x
O=C(N/N=C/c1cccc([N+](=O)[O-])c1)c1cc(-c2ccc3c(c2)OCO3)n[nH]1 | 39% | -6% | -7% | -20% | x | 16%
COc1ccc(-c2cc(C(F)(F)F)nc(NCc3ccc(F)cc3)n2)cc1 | -6% | u | x | u | -15% | -6%
COc1ccccc1S(=O)(=O)N1CCN(c2nc(-c3cccs3)nc3ccccc23)CC1 | -22% | 10µM* | x | 7.9µM* | 0% | x
CCCCNC(=O)c1sc2ncccc2c1-n1cccc1 | 1% | 12µM* | x | -28% | 5% | 2%
COc1cc(-c2noc(C)c2C(=O)NCc2ccc(C)o2)cc(OC)c1OC | -4% | u | -6% | u | 3% | -2%
CC(=O)N1CCC[C@@]2(CCN(Cc3ccc(C#N)cc3)C2)C1 | u | 2% | x | -16% | x | 0%
NC(=S)NN=C1CCC(C2CCCCC2)CC1 (stereo not drawn) | -18% | 5.8µM* | -14% | 3.7µM* | x | x
CCOc1cc(O)c(-c2[nH]ncc2-c2nc(C)cs2)cc1CC | 18% | 23µM* | -9% | 21µM* | x | -8%
C/C=C/C(=O)[C@@H](C)[C@@H](/C=C/C[Si](C)(C)C)C(C)C | 2% | x | x | x | 5% | x
COc1ccc(C(=O)COC(=O)c2ccc(OC)c(OC)c2)cc1OC | 0% | -9% | -6% | -24% | -2% | 2%
Nc1ncnc2c1nc(Cl)n2C1OC(CO)C(O)C1O (stereo not drawn) | 11% | 0.37µM* | x | 0.46µM* | 11%[56.1 µM] | 7%
COc1ccc(C(=O)CN2CCN(S(=O)(=O)c3ccc(C(C)C)cc3)CC2)cc1 | 0% | u | x | u | 10% | -7%
